# IL-1B inflam inh: inhibitors of inflammasome signaling (IL-1 beta secretion); THP-1 LPS/ATP IL-1B secretion, AlphaLISA, 16 h; stronger effect = lower value; actives 4.7% (n = 360,000); activity change, % at 57.5 µM; in the data active = activity change below about -50%; inconclusive = mostly about -30% to -49%
#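 THP-1 cells pretreated 1 hr with compounds (up to 57.5 uM final), then stimulated with LPS (250 ng/mL final) plus ATP (1.25 mM final); secreted IL-1B measured by AlphaLISA after 16 hr, decreased signal indicating inhibition.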
# DT40 TDP1 CPT: growth inhibition of DT40 Tdp1-/-;hTDP1 cells with camptothecin (screen for TDP1 inhibitors). chicken DT40 Tdp1-/-;hTDP1 cells + 20 nM CPT, ATP luminescence, 48 h. Potency, µM (titrated, usually from 46.2 µM), inactives show top-dose activity change, negative = growth inhibition, usual class: inhibitors. AID 686979. actives 12% (n = 420,000); note: potency is the fitted concentration of half-maximal effect; nearly all actives have a fitted effect of over 55% in size
#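 Chicken DT40 Tdp1-/- cells stably complemented with human TDP1 were seeded at 400 cells/well in medium containing 20 nM camptothecin, exposed to pin-transferred compounds, and grown at 37 °C for at least 48 hr. Viability was read as ATP luminescence.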
# TDP1 cell noCPT: qHTS for Inhibitors of human tyrosyl-DNA phosphodiesterase 1 (TDP1): qHTS in cells in absence of CPT. DT40 Tdp1-/- hTDP1 cells, no CPT, ATP luminescence, 48 h. Potency, µM (series often up to 46.2 µM), inactives show top-dose activity change, negative = growth inhibition, usual class: inhibitors. actives 15% (n = 420,000); note: potency is the fitted concentration of half-maximal effect; nearly all actives have a fitted effect of over 55% in size
#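 Chicken DT40 Tdp1-/- cells complemented with human TDP1, screened without camptothecin (DMSO vehicle only), 400 cells/well. Compounds pin-transferred, cells incubated at 37 °C for at least 48 hr. Growth read as ATP-dependent luminescence (CellTiter-Glo, 30 min at RT).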
# HT1080NT lethal: kills 2HG-producing HT-1080-NT fibrosarcoma cells | HT-1080-NT fibrosarcoma viability, CellTiter-Glo ATP luminescence, 48 h | Potency, µM (series often up to 46.1 µM), without a hit: top-dose activity, negative = less viability, hits mostly cytotoxic | actives 1.6% (n = 360,000) | AID 686970;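 note: NT is the 2HG producing partner of a matched IDH1 knockdown line; potency is the fitted concentration of half-maximal effect; 0% = DMSO-treated cells and -100% = media-only wells without cells; nearly all actives have a fitted effect of over 55% in size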
#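 Compounds were tested in concentration-response format on HT-1080-NT cells for 48 hours at 37 degrees C. Cell viability came from CellTiter-Glo luminescence; curves were classified by r2, response magnitude and activity.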
# HT1080 IDH1KD tx: kills HT-1080 cells with IDH1 knockdown; HT-1080 IDH1 knockdown viability, ATP luminescence, 48 h; Potency, µM (top dose mostly 46.1 µM), for the others: top-dose activity, negative = toxicity, hits mostly cytotoxic; actives 2% (n = 360,000);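 note: potency is the fitted concentration of half-maximal effect; 0% = DMSO wells and -100% = cell-free medium wells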
#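 In this qHTS, HT-1080 cells depleted of IDH1 are exposed for 48 h at 37 °C to compound titrations. Toxicity is scored from CellTiter-Glo luminescence, with DMSO as full viability and medium alone as none.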
# Numbers without * were called inactive; ? = inconclusive; . = not tested or not shown; ! = a repeat was not active; [ ] = dose if it differs, or a comment. Rows were chosen to be rich in hits. Some 19% of all compounds tested hit in one or more screens of this group. Unless noted, calls come from the whole dose curve; as a rule, active = well fitted curve in the direction sought with a large enough effect; inconclusive = small, poorly fitted or top-dose-only effect, or another doubt; inactive = no such curve, though single readings can be large; an effect the other way counts as inactive or inconclusive. Unless noted, % is set by controls: 0 for no effect and ±100 for the full control effect.
SMILES,IL-1B inflam inh,DT40 TDP1 CPT,TDP1 cell noCPT,HT1080NT lethal,HT1080 IDH1KD tx
CCc1cccc(CC)c1NC(=S)NCC(c1cccnc1)N(C)C (centres undefined),2,-7%,?,-1%,2%
CN(C(=O)c1cc(-c2ccccc2O)on1)c1ccccc1,.,-5%,?,.,.
Cc1ccc(C(C(=O)Nc2ccc3c(c2)OCO3)N(C)C(=O)Cc2c[nH]c3ccccc23)cc1 (centres undefined),-52*,?,-20%,?,?
COc1ccc(-n2cc(-c3ccccc3)c3c(N4CC(C)OC(C)C4)ncnc32)cc1 (centres undefined),-10,?,12µM*,?,23µM*
Cc1ccc(C2=NN3C(C2)c2ccccc2OC32C(=O)Nc3ccccc32)cc1 (centres undefined),-13,?,?,?,?
Cc1cc(C)c2nc(NC(=O)c3ccc(S(=O)(=O)N4CCCC4)cc3)sc2c1,.,-20%,-23%,.,.
CC(=O)N(C)c1ccc(NC(=O)Nc2ccc(C)cc2)cc1,-20,-25%,19%,3%,2%
CCOc1ccc2oc(C(=O)Nc3ccc(N4CCOCC4)cc3)c(C)c2c1,30,-3%,?,-6%,?
CC1(C)N=C(N)N=C(N)N1CCCCc1ccccc1,10,2.1µM*,0.52µM*,?,0.15µM*
O=C(O)C1CCCN(C(=O)NCc2ccccc2)C1 (centres undefined),-16,-11%,-6%,16%,8%
O=C(NCCCn1ccnc1)c1sc2cc([N+](=O)[O-])ccc2c1Cl,59,13µM*,16µM*,-27%,-24%
C[C@@H]1CN([C@H](C)CO)C(=O)CCCn2nncc2CO[C@@H]1CN(C)S(=O)(=O)c1ccc(C#N)cc1,3,3%,-14%,1%,15%
CC(=O)N1CCCc2cc(S(=O)(=O)N3CCCC(C(=O)NCc4ccccc4)C3)ccc21 (centres undefined),-14,?,26µM*!,0%,1%
CC(C)(C)NC(=O)CCN(/N=C/c1ccccc1F)C1=NS(=O)(=O)c2ccccc21,24,?,21µM*,1%,15%
Cc1ccc2cc3cc(C(=O)N4CC(C)CC(C)C4)oc3nc2c1 (centres undefined),-53*,?,23µM*,-20%,-21%
O=C(CCc1nc2ccccc2s1)N1CCOc2ccc(CN3CCc4sccc4C3)cc2C1,.,0%[9.04 µM],?,.,.
C=C(C)Cn1c(SCC(=O)Nc2cccc(Cl)c2)nc2sc3c(c2c1=O)CCCC3,.,?,15µM*,.,.
CC(C)(C)n1nc2c(c1NC(=O)c1c(F)cccc1F)CS(=O)(=O)C2,0,-5%,7%,1%,2%
CC(OC(=O)CCCN=C1NS(=O)(=O)c2ccccc21)C(=O)Nc1ccccc1F (centres undefined),21,-4%,-7%,16%,17%
Cc1nc2ncccn2c1-c1csc(Nc2ccc(N(C)C)cc2)n1,?,0.0052µM*,0.018µM*,?,?
Cc1cc(-c2csc(N)n2)c(C)n1CCc1ccccc1,-2,23µM*,?,1%,6%
C(=C\c1ccnc2ccccc12)/c1cc2c3c(c1)CCCN3CCC2,.,2.2µM*,2µM*,.,.
O=C(COc1ccccc1[N+](=O)[O-])Nc1ccc(-c2nc3ccccc3s2)cc1,.,21µM*,21µM*,.,.
COc1ccc(-c2noc(N3CCN(c4cccc(C)c4C)CC3)n2)cc1OC,.,18µM*,7.3µM*,.,.
CCCCN(CCCC)CC(O)COc1ccccc1C(=O)Nc1ccccc1 (centres undefined),-96*,?,?,?,?
SMILES,IL-1B inflam inh,DT40 TDP1 CPT,TDP1 cell noCPT,HT1080NT lethal,HT1080 IDH1KD tx
O=C(Nc1sc2c(c1C(=O)O)CCC2)c1cccs1,-4,-7%,-16%,-1%,0%
CC(C)C/C(O)=C/c1nc2cc(Cl)ccc2oc1=O,1,?,?,?,?
Cc1ccc(Cc2c(-c3ccc(Cl)cc3)nc3cc(C)c(Br)c(C)n23)cc1,0,?,-14%,-6%,-6%
COc1cccc(OC)c1C(=O)Nc1ccc(S(=O)(=O)N2CCCCC2)cc1,-3,-2%,-14%,-27%,0%
O=C(Nc1ccccc1O)c1cc(S(=O)(=O)N2CCOCC2)ccc1Cl,-9,-2%,?,6%,5%[9.24 µM]
O=C(O)c1ccccc1C(=O)Nc1cccc([N+](=O)[O-])c1,-15,-1%,-7%,-4%,-1%
Cc1ccc(Cn2ncc3c(N4CCN(C5CCCC5)CC4)ncnc32)cc1,12,?,-26%,4%,3%
CNC(=S)N(CCc1c(C)[nH]c2ccccc12)Cc1cc(OC)c(OC)c(OC)c1,-13,?,21µM*,-7%,-1%
CC1(C(=O)NC2CCCCCC2)CCN1C(=O)C1(c2ccccc2)CC1 (centres undefined),-3,12µM*,18µM*,-10%,-5%
O=C(CNC(=O)c1ccc([N+](=O)[O-])cc1)c1ccccc1,-17,1%,1%,22%,3%
Cc1cc(-c2ccc(N=Nc3ccc4c(S(=O)(=O)O)cc(S(=O)(=O)O)c(N)c4c3O)c(C)c2)ccc1N=Nc1ccc2c(S(=O)(=O)O)cc(S(=O)(=O)O)c(N)c2c1O,.,7.5µM*,12µM*,.,.
CCOc1ccc(Oc2ccc(S(=O)(=O)N3CCOCC3)cc2N)cc1,-3,?,?,-17%,-10%
Clc1ccc(-c2nc3c4ccccc4ccn3c2Cc2cccc(Cl)c2)cc1,53,?,7.3µM*,1%,1%
O=C(COc1ccccc1[N+](=O)[O-])Nc1ccc(N2CCN(C(=O)c3cccs3)CC2)cc1,?,4.6µM*,6.5µM*,-19%,?
COc1ccc(C(=O)NNC(=O)CSc2nnc(-c3ccc(O)cc3)n2C)cc1,6,-4%,8%,-2%,5%
CCN1CCN(Cc2nc3cc(NC(=O)c4cccc([N+](=O)[O-])c4)ccc3n2CC)CC1,.,-11%,-10%,.,.
Cc1cnc(C)c(-c2cc(F)cc3c2OC(CNC(=O)c2cc(Cl)ccc2F)C3)n1 (centres undefined),.,-3%,-9%,.,.
Cc1cc2c(cc1S(=O)(=O)N(C)CC(=O)Nc1ccc(C#N)cc1)OCC(=O)N2,.,-2%,?,.,.
CC(=O)Oc1ccc2c(=O)c(-c3ccccc3)coc2c1,-22,3%,?,-2%,-20%
O=C(O)c1ccc(OCCCCCCOC2CCCCO2)cc1 (centres undefined),27,?,18µM*,16%,13%
COc1ccccc1NCC(O)COc1ccc(C(C)(C)C)cc1 (centres undefined),-106*,15µM*,16µM*,16µM*,16µM*
COc1ccccc1C(=O)NNC(=O)c1ccccc1Br,34,-7%,8%,2%,8%
Cc1ccc(CN2CC(C(=O)NCCCSc3ccccc3)CC2=O)cc1 (centres undefined),16,?,?,4%,7%
O=C(CSC1=Nc2ccccc2C2=NC(Cc3ccccc3)C(=O)N12)Nc1cccc(Cl)c1 (centres undefined),.,16µM*,26µM*,.,.
O=C(c1ccco1)N1CCN(/C=C2\Nc3ccccc3C(=O)N2c2ccc(F)cc2)CC1,.,-3%,-28%,16%,9%
